# Source: PubChem BioAssay AID588351 (The Scripps Research Institute Molecular Screening Center, 2011)
# Screen size: about 1,900 compounds; about 1,600 (84%) were called active. So high a share suggests a set chosen from earlier hits. Not all results are given here. Values without a mark were called inactive.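 How the source made its calls: active means mean activation above a set limit taken from the primary screen (cut at about 8% in these data); inactive means the rest.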
# Experiment: FXN GAA850 promoter activators in reporter cells, confirmation, cell-based, luminescence, HEK293 lucGAA850, triplicate (AID 588351);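 further: 0% = DMSO wells and 100% = 10 µM SAHA wells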
# Details: HEK293 lucGAA850 FXN promoter luciferase reporter, 24 h; at 6 µM; stronger effect = higher value; 100% = activation by SAHA
row,SMILES,activation
1,CC(C)CCC(C)NC(=O)c1ccc2nccnc2c1 (centres undefined),25.6% (active)
2,CCc1ccc(N(C(=O)c2csnn2)C(C(=O)NC2CCCCC2)c2ccncc2)cc1 (centres undefined),12.1% (active)
3,CN(C)S(=O)(=O)c1ccc2oc(SCC(=O)Nc3ccccc3F)nc2c1,44.6% (active)
4,CC[C@]1(C(=O)OC)[C@H]2C(=O)N(Cc3ccccc3)C(=O)[C@H]2[C@H]2CN=C(SCc3ccc(C#N)cc3)N21,11% (active)
5,CC(C)(C)c1ccc(C(=O)NCc2ccco2)cc1,44.1% (active)
6,O=C(COc1ccc(Cl)cc1Cl)NCCCNC(=O)c1cnccn1,7.43%
7,CCN(C[C@H]1N[C@@](CC)(C(=O)OC)[C@H]2C(=O)N(Cc3ccccc3)C(=O)[C@@H]12)S(=O)(=O)c1ccc(C(F)(F)F)cc1,10.5% (active)
8,Cc1cc(C(=O)N/N=C\C(Br)=C\c2ccccc2)c(C)o1,26.2% (active)
9,COc1cc(C#Cc2ccc3cc(CCCO)oc(=O)c3c2)cc(OC)c1,44.9% (active)
10,O=C(NCCCn1ccnc1)c1cc(-c2ccccc2)on1,127% (active)
11,Cc1cc(=O)oc(C)c1C(=O)NCc1ccc(F)cc1,4.06%
12,COc1ccccc1N1CCN(C(=O)c2cc(-c3ccc(Br)cc3)on2)CC1,2.35%
13,COc1ccc2[nH]c(=O)c(CN(Cc3nnnn3CCc3ccccc3)CC3CCCO3)cc2c1 (centres undefined),5.82%
14,CN(C)C(=S)N=c1ssc(=S)n1Cc1ccco1,32.8% (active)
15,CCOC(=O)c1cc2c(=O)n3ccccc3nc2n(CC(C)C)c1=NC(=O)c1c(-c2c(F)cccc2Cl)noc1C,3.22%
16,Cc1ccc(-c2c3c(=O)n(C)c(=O)n(C)c3cn2-n2cnnc2)cc1,19% (active)
17,CC(C)(C)C(=O)c1cnc(Nc2ccccc2)s1,49.2% (active)
18,Cc1ccc(-n2c(C)cc(/C=C(\C#N)C(=O)NCC3CCCO3)c2C)cc1 (centres undefined),41.3% (active)
19,Cc1ccc(C2Nc3cccc4cccc(c34)N2)cc1,12.4% (active)
20,Cc1cc(OCc2cc(C(=O)NCc3cc(C(C)C)no3)no2)cc(C)c1Cl,30.7% (active)

row,SMILES,activation
1,O=C(N/N=C/C=C/c1ccco1)c1cccs1,31.4% (active)
2,CCC(=O)NC(=Nc1nc2ccccc2s1)NC(=O)CC,38.4% (active)
3,CN(C)CCNC(=O)c1ccc(Cl)c2cc3ccccc3nc12,130% (active)
4,CSc1nc(N)c(C#N)c(-c2ccccc2Cl)c1C#N,21.1% (active)
5,O=[N+]([O-])c1ccc(C=Nc2ccc(Cl)cc2Cl)s1,17.7% (active)
6,Nc1ccc(C(=O)Nc2ccccc2N)cc1,55.7% (active)
7,CCC1(CC)Cc2ccccc2-c2nc(CCl)[nH]c(=O)c21,1.84%
8,Cc1ccccc1Nc1c([N+](=O)[O-])ccc2nonc12,17% (active)
9,CCCCNC(=O)N(O)C1N(/N=C/c2ccccc2O)C(=S)SC1(C)C (centres undefined),14.1% (active)
10,Cn1c(CCN2CCCCCC2)nc2cc(NC(=O)Nc3ccccc3)ccc21,32.6% (active)
11,CN(C(=O)c1cc2c(=O)n3ccccc3nc2s1)C1CCCCC1,37.7% (active)
12,O=C(CSc1cccc2cccnc12)N/N=C/c1cccnc1,10.9% (active)
13,N#CC1=C(SCc2ccc(C#N)cc2)N=C(N)C(c2nc(-c3ccccc3)cs2)C12CCCCC2 (centres undefined),17.6% (active)
14,COc1ccccc1C1=Nc2cccc3cccc(c23)N1,7.84% (active)
15,COCCn1c(=NC(=O)c2ccccc2[N+](=O)[O-])sc2cc(S(C)(=O)=O)ccc21,23.4% (active)
16,O=C(Nc1ccc2c(c1)OCCO2)c1cnccn1,25.8% (active)
17,O=C1[C@H]2[C@@H](c3ccc(Cl)cc3)N3C(=O)N(c4cccc(F)c4)C(=O)[C@@]3(Cc3ccccc3)[C@H]2C(=O)N1C1CCCCC1,11.2% (active)
18,CCCCc1ccc(NC(=S)N2CCCC(CO)C2)cc1 (centres undefined),33.8% (active)
19,COC(=O)[C@@]1(C)[C@H]2C(=O)N(Cc3ccccc3)C(=O)[C@H]2[C@H]2CN=C(SCC3CC3)N21,12.3% (active)
20,CC1(C(=O)N/N=C/c2cc3c(cc2Br)OCO3)CC1(Br)Br (centres undefined),15.3% (active)

row,SMILES,activation
1,Fc1ccc2nc(N3CCCCC3)sc2c1,27.8% (active)
2,COc1ccc(-c2csc(Cc3nc(O)cs3)n2)cc1,-4.16%
3,O=C(CN(c1cc(C(F)(F)F)ccc1Cl)S(=O)(=O)c1ccccc1)NCc1cccnc1,8.52% (active)
4,O=C1[C@H]2[C@@H](c3ccc(F)cc3)N3C(=O)N(c4ccc(C(F)(F)F)cc4)C(=O)[C@@]3(Cc3ccccc3)[C@H]2C(=O)N1C1CCCCC1,16.2% (active)
5,Cc1c(-c2ccccc2)nc(N)c(C#N)c1-c1cccs1,14.5% (active)
6,O=c1[nH]cnc2c1c(-c1ccccc1)cn2-c1ccc(F)cc1,9.89% (active)
7,O=C1N=C(N2CCCC2)S/C1=C\c1cccc(Br)c1,20.9% (active)
8,O=C(NC1CCCC1)c1cc(-c2ccccc2)on1,67.8% (active)
9,Cn1c(=O)n(C)c2cc(S(=O)(=O)N3CCCc4ccccc43)ccc21,11.8% (active)
10,CNc1nc(Nc2ccc(C)c(Cl)c2)nc(N)c1[N+](=O)[O-],71% (active)
11,C[C@@]12C(=O)N(c3cccc(Br)c3)C(=O)N1[C@H](c1ccc(Cl)cc1)[C@@H]1C(=O)N(C3CCCCC3)C(=O)[C@@H]12,5.12%
12,CC[C@@]12C(=O)N(c3ccccc3)C(=O)N1[C@H](c1ccc(Br)cc1)[C@@H]1C(=O)N(C(C)(C)C)C(=O)[C@@H]12,11.1% (active)
13,Cc1noc(C)c1-c1ccc2ncnc(NC(C)c3ccco3)c2c1 (centres undefined),20.1% (active)
14,COc1ccc(-c2csc(Nc3ccc(O)cc3)n2)cc1,40.1% (active)
15,Oc1ccccc1-c1cc(-c2ccc(Cl)cc2)n[nH]1,46.8% (active)
16,CC1CCc2sc3nc(N4CCN(CCO)CC4)n4ncnc4c3c2C1 (centres undefined),21.9% (active)
17,COC(=O)c1ccc(CSc2nc3ccccc3c(=O)n2-c2cccc(OC)c2)o1,16.6% (active)
18,Cc1cc(C)nc(S/C=C/C(=O)c2ccccc2)n1,-19%
19,Fc1ccccc1/C=N/Nc1cc(N2CCCCC2)ncn1,43.1% (active)
